The nature of assay [1]: qHTS for Inhibitors of the Functional Ribonucleoprotein Complex (vRNP) of Lassa (LASV) Arenavirus: LASV Primary Screen - GLuc reporter signal (AID 1347082; calls by dose curve; tested in HEK293 reporter line; note: series mostly up to about 57 µM; nearly all actives have a fitted effect of over 60% in size).
The nature of assay [2]: qHTS for Inhibitors of the Functional Ribonucleoprotein Complex (vRNP) of Lassa (LASV) Arenavirus: Viability assay - alamar blue signal for LASV Primary Screen (AID 1347083; calls by dose curve; tested in HEK293 reporter line; note: series mostly up to about 57 µM; nearly all actives have a fitted effect of over 80% in size).
The nature of assay [3]: qHTS for Inhibitors of the Functional Ribonucleoprotein Complex (vRNP) of Lymphocytic Choriomeningitis Arenaviruses (LCMV): Viability assay - alamar blue signal for LCMV Primary Screen (AID 1347085; calls by dose curve; tested in HEK293 reporter line; note: series mostly up to about 57 µM; nearly all actives have a fitted effect of over 80% in size).
Assay [4] has as its target Nucleoprotein (Lymphocytic choriomeningitis virus (strain Armstrong)) (UniProt P09992). The experiment in a line: qHTS for Inhibitors of the Functional Ribonucleoprotein Complex (vRNP) of Lymphocytic Choriomeningitis Arenaviruses (LCMV): LCMV Primary Screen - GLuc reporter signal (AID 1347086; calls by dose curve; note: series mostly up to about 57 µM; nearly all actives have a fitted effect of over 70% in size).
Assay [5] is described as follows: qHTS of pediatric cancer cell lines to identify multiple opportunities for drug repurposing: Primary screen for TC32 cells (AID 1347089). Note: nearly all actives have a fitted effect of over 60% in size. The method, boiled down:
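In the primary qHTS, MIPE compounds were tested at 11 concentrations (0.78 nM to 46 µM) and NPC compounds at 8 (0.59 nM to 46 µM) on TC32 cells for 48 h. CellTiter-Glo luminescence gave viability.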

Assay [6] in a line: qHTS of pediatric cancer cell lines to identify multiple opportunities for drug repurposing: Primary screen for DAOY cells (AID 1347090). Note: nearly all actives have a fitted effect of over 55% in size. Note: potency is the fitted concentration of half-maximal effect. Summed up:
(§1)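 Eight- or eleven-point concentration series, 48 h treatment at 37 degrees C in growth media; readout CellTiter-Glo luminescence. Potency and efficacy were taken from the concentration-response curves.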

Assay [7] is described as follows: qHTS of pediatric cancer cell lines to identify multiple opportunities for drug repurposing: Primary screen for A673 cells (AID 1347092). Note: nearly all actives have a fitted effect of over 45% in size. Note: potency is the fitted concentration of half-maximal effect. The method, boiled down: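 48 h compound exposure, A673, 500-1,000 cells/well, 37 degrees C/5% CO2. MIPE: 11-point, 0.78 nM-46 µM; NPC: 8-point, 0.59 nM-46 µM (final). Readout CellTiter-Glo luminescence after 15 min RT.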
A short description of assay [8]: qHTS of pediatric cancer cell lines to identify multiple opportunities for drug repurposing: Primary screen for SK-N-MC cells (AID 1347093). Note: potency is the fitted concentration of half-maximal effect. The method, boiled down:
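Metabolically active cells were quantified by ATP-dependent luminescence (CellTiter-Glo, 15 min at room temperature) following 48 h treatment. Cells had been plated at 500-1,000 per well and settled for 5 h beforehand.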

Assay [9] is described as follows: qHTS of pediatric cancer cell lines to identify multiple opportunities for drug repurposing: Primary screen for BT-37 cells (AID 1347094). Note: potency is the fitted concentration of half-maximal effect. The method, boiled down:
(§2)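 Cells plated at 500-1,000/well in growth medium, compounds added after 5 h. MIPE tested at 11 points (from 0.78 nM), NPC at 8 points (from 0.59 nM). CellTiter-Glo luminescence after 48 h; concentration-response curves from primary screen.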

Assay [10] in a line: qHTS of pediatric cancer cell lines to identify multiple opportunities for drug repurposing: Primary screen for NB-EBc1 cells (AID 1347095). The method, boiled down:
as §2

The nature of assay [11]: qHTS of pediatric cancer cell lines to identify multiple opportunities for drug repurposing: Primary screen for U-2 OS cells (AID 1347096). Note: nearly all actives have a fitted effect of over 50% in size. The method, boiled down:
(§3)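 Cells (500-1,000/well) in growth media were settled 5 h at 37 degrees C, then given compounds for 48 h. Viability was read as CellTiter-Glo luminescence. Primary runs used MIPE at 11 points (0.78 nM-46 µM) and NPC at 8 points (0.59 nM-46 µM); follow-ups used 11 points.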

Assay [12] is described as follows: qHTS of pediatric cancer cell lines to identify multiple opportunities for drug repurposing: Primary screen for NB1643 cells (AID 1347099). Note: nearly all actives have a fitted effect of over 50% in size. Summed up: as §2
A short description of assay [13]: qHTS of pediatric cancer cell lines to identify multiple opportunities for drug repurposing: Primary screen for LAN-5 cells (AID 1347100). Note: potency is the fitted concentration of half-maximal effect. The method, boiled down: as §3
Assay [14] in a line: qHTS of pediatric cancer cell lines to identify multiple opportunities for drug repurposing: Primary screen for BT-12 cells (AID 1347101). Note: nearly all actives have a fitted effect of over 25% in size. Note: potency is the fitted concentration of half-maximal effect. Summed up: (§4)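 Cells (500-1,000/well) rested 5 h, then received compounds for 48 h; metabolically active cells were measured by CellTiter-Glo luminescence. Final concentrations spanned up to 46 µM (MIPE, 11-point) or 0.59 nM-46 µM (NPC, 8-point) in primary screens, 11-point in follow-ups.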

Assay [15] is described as follows: qHTS of pediatric cancer cell lines to identify multiple opportunities for drug repurposing: Primary screen for Saos-2 cells (AID 1347097). Note: nearly all actives have a fitted effect of over 40% in size. Note: potency is the fitted concentration of half-maximal effect. Summed up: as §2
A short description of assay [16]: qHTS of pediatric cancer cell lines to identify multiple opportunities for drug repurposing: Primary screen for Rh18 cells (AID 1347102). Note: nearly all actives have a fitted effect of over 65% in size. Note: potency is the fitted concentration of half-maximal effect. The method, boiled down: as §3
Assay [17] is described as follows: qHTS of pediatric cancer cell lines to identify multiple opportunities for drug repurposing: Primary screen for SK-N-SH cells (AID 1347098). Note: nearly all actives have a fitted effect of over 65% in size. Note: potency is the fitted concentration of half-maximal effect. Summed up:
as §4

The nature of assay [18]: qHTS of pediatric cancer cell lines to identify multiple opportunities for drug repurposing: Primary screen for SJ-GBM2 cells (AID 1347091). The method, boiled down: as §1

Inconclusive results are not listed. The source made the active and inactive calls. Unless noted, calls come from the whole dose curve; as a rule, active = well fitted curve in the direction sought with a large enough effect; inconclusive = small, poorly fitted or top-dose-only effect, or another doubt; inactive = no such curve, though single readings can be large; an effect the other way counts as inactive or inconclusive.

Nucleoprotein (Lymphocytic choriomeningitis virus (strain Armstrong)), sequence (P09992 whole entry, looked up): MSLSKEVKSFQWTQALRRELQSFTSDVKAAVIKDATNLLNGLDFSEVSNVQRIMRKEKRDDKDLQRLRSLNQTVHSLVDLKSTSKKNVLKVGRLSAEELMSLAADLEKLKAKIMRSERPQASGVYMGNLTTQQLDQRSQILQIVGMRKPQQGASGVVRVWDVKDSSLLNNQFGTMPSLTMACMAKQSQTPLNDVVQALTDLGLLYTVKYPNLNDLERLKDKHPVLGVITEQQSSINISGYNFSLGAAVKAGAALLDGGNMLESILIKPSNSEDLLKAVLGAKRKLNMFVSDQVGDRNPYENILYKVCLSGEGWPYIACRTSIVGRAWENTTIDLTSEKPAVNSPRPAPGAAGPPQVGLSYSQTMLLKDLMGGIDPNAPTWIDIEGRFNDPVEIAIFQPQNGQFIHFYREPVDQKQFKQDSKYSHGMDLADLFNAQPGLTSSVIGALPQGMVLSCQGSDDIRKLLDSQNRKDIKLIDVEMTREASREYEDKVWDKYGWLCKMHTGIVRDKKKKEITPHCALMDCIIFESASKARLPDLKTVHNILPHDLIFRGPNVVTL

Regarding `O=C1NCN(c2ccccc2)C12CCN(CCCOc1ccc(F)cc1)CC2`, the Potency result in assay [1], in assay [2], in assay [3], in assay [4], in [5] and in [6] was “inactive” each time. The Potency entry in assay [7], in [8], in [10], in [11], in [12] and in [13] was “inactive” throughout. The Potency is 17.4 µM (active) in assay [9] and 11 µM (active) in assay [14].
Take `CC1COC2(c3ccccc3Cl)c3cc(Cl)ccc3NC(=O)CN12` (configuration not stated): the Potency entry in assay [1], in assay [2], in assay [3], in [4], in [5] and in [6] was “inactive” throughout. The Potency entry in assay [7], in assay [8], in [9], in assay [10], in [11] and in assay [15] was “inactive” each time. Further, the Potency result in assay [16] is “inactive”. Besides, the Potency in assay [13] is 6.68 µM (active).
`CN(C)CCCOc1nn(Cc2ccccc2)c2ccccc12`: the Potency result in [1], in assay [2] and in [4] was “inactive” in each case.
Regarding `c1ccc(CC2=NCCN2)cc1`, the Potency result in [1], in assay [2] and in [4] was “inactive” each time.
Consider `CC1(C)O[C@@H]2C[C@H]3[C@@H]4CCC5=CC(=O)CC[C@]5(C)[C@@]4(F)[C@@H](O)C[C@]3(C)[C@]2(C(=O)CCl)O1`, for which the Potency result in assay [1], in [2] and in assay [4] was “inactive” in each case.
On to `CC#C[C@]1(O)CC[C@H]2[C@@H]3C[C@H](C)C4=CC(=O)CC[C@]4(C)[C@H]3CC[C@@]21C`, for which the Potency result in assay [1], in assay [2], in assay [3], in assay [4], in assay [5] and in assay [6] was “inactive” throughout. Also, the Potency result in [7], in [11], in assay [15] and in assay [17] was “inactive” each time. In addition, the Potency in [8] was 23.7 µM (active).
Turning to `C=C[C@@]1(C)CC(=O)[C@]2(O)[C@@]3(C)[C@@H](O)CCC(C)(C)[C@@H]3[C@H](O)[C@H](OC(C)=O)[C@@]2(C)O1`, the Potency entry in assay [1], in assay [2] and in assay [4] was “inactive” each time.
`CC(CC(C#N)(c1ccccc1)c1ccccc1)N(C)C` (configuration not stated): the Potency entry in assay [1], in [2], in [3], in assay [4], in assay [5] and in assay [6] was “inactive” in each case. The Potency result in [7], in [10], in assay [11], in [12], in assay [13] and in assay [16] was “inactive” in each case.
Regarding `Clc1ccc(C(OCCN2CCCCC2)c2ccccc2)cc1` (configuration not stated), the Potency entry in assay [1], in assay [2], in assay [3], in assay [4], in assay [5] and in [6] was “inactive” throughout. Also, the Potency result in assay [11], in assay [15], in assay [12], in [13] and in assay [16] was “inactive” each time.
Take `C#C[C@]1(O)CC[C@H]2[C@@H]3CCC4=CC(=O)CCC4=C3C=C[C@@]21CC`: the Potency result in [1], in [2], in assay [3], in assay [4], in assay [5] and in assay [18] was “inactive” in each case. Besides, the Potency result in [10], in assay [11], in assay [15] and in assay [13] was “inactive” in each case.
In the case of `CCCCCCCCCCCC[N+](C)(C)CCOc1ccccc1`, the Potency entry in assay [1], in assay [2], in assay [3] and in assay [4] was “inactive” throughout. The Potency is 26.6 µM (active) in assay [6]; 6.68 µM (active) in assay [8]; 30.9 µM (active) in [9]; 13.3 µM (active) in [15]; 13.7 µM (active) in assay [17]; 23.7 µM (active) in assay [13]. In [16], the Potency is 8.41 µM (active).
On to `O=C(O)c1cccc(-c2noc(-c3ccccc3F)n2)c1`, for which the Potency result in assay [1], in [2] and in [4] was “inactive” in each case.
`CNC(C)Cc1ccc2c(c1)OCO2` (configuration not stated): the Potency result in assay [1], in assay [2], in assay [3], in assay [4], in assay [18] and in assay [9] was “inactive” each time. For the same compound, the Potency entry in [10], in [11], in [17], in assay [12], in assay [13] and in assay [14] was “inactive” each time. In assay [16], the Potency entry is “inactive”. Besides, the Potency in assay [6] is 47.4 µM (active).
For the compound `CC(CNC1CCCCC1)OC(=O)c1ccccc1` (configuration not stated), the Potency result in [1], in [2] and in assay [4] was “inactive” throughout.
Take `COC(=O)C1=C(C)NC(C)=C(C(=O)OCCCN2CCC(c3ccccc3)(c3ccccc3)CC2)C1c1cccc([N+](=O)[O-])c1` (configuration not stated): the Potency result in assay [1], in [2] and in assay [4] was “inactive” throughout.
For the compound `CC(C)(C)OC(=O)c1ncn2c1[C@@H]1CCCN1C(=O)c1c(Br)cccc1-2`, the Potency result in assay [1], in assay [2], in assay [3], in assay [5], in assay [6] and in assay [18] was “inactive” each time. Besides, the Potency entry in assay [7], in assay [8], in assay [9], in assay [10], in [11] and in [15] was “inactive” in each case. The Potency entry in assay [17], in assay [12], in [13] and in [16] was “inactive” throughout.
As for `O=C(CCl)c1ccc(Cl)cc1Cl`, the Potency result in [1], in assay [2], in assay [3], in assay [4], in [5] and in [11] was “inactive” each time. In addition, the Potency entry in assay [16] is “inactive”. In addition, the Potency in assay [7] is 26.6 µM (active); in [13] it was 16.8 µM (active).
Turning to `CN1C(=O)[C@@H](NC(=O)c2cc3ccccc3[nH]2)N=C(c2ccccc2)c2ccccc21`, the Potency result in assay [1], in assay [2], in [3], in [4], in assay [5] and in assay [9] was “inactive” each time. In addition, the Potency entry in assay [10], in assay [11], in [17], in assay [12], in [14] and in assay [16] was “inactive” each time. Besides, the Potency was 6.68 µM (active) in [7] and 10.6 µM (active) in [15].
